Among all 290,000 compounds or so, about 3,100 (1.1%) were called active. What follows is part of a selection rich in actives, with near analogues and random picks from the rest. A number with no mark means an inactive call. Rule as the data show it: active = inhibition above about 16% (passing the limit was not always enough); inactive = the rest.
The compounds below were run against Neuropeptides B/W receptor type 1 (Homo sapiens) (UniProt P48145) (assay: GPR7 receptor antagonists, primary screen, cell-based, fluorescence, single concentration (AID 1861;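 also: cells stimulated with the agonist NPW; 0% = agonist with vehicle and 100% = vehicle without agonist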)). Conditions: GPR7-expressing cells, fluorescence antagonist assay; at 4.4 µM; hits give high values.
Chain of Neuropeptides B/W receptor type 1 (Homo sapiens) (P48145 whole entry, looked up): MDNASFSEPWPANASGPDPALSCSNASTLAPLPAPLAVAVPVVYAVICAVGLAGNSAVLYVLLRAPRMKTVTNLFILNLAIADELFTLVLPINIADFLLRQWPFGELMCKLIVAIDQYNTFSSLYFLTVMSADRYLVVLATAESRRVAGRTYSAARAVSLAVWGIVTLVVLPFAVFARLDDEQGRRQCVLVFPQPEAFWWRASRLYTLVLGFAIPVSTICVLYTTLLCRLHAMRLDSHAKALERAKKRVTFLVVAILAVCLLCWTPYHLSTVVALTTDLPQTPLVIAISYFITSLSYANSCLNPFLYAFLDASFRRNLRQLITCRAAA

SMILES | inhibition
COc1ccc(C2CC(=O)Nc3cc(C)c(C)cc32)c(OC)c1OC (stereo not given) | -2.76%
CCCC(=O)N1CCc2[nH]c3ccccc3c2C1 | 1.42%
COc1ccc(NC(=O)CSCc2ccc([N+](=O)[O-])cc2)cc1OC | -12%
CCOCCCNC(=O)C(NC(=O)CNC(=O)c1ccccc1)c1ccc(OC)cc1 (stereo not given) | -6.22%
Cc1cccc(NS(=O)(=O)c2ccc([N+](=O)[O-])cc2)n1 | 17.4%
Cc1cc(NC(=O)CSc2nnc(Nc3ccccc3F)s2)no1 | -3.75%
COc1ccc(Nc2cc(Cl)ccc2C(=O)O)cn1 | -11.5%
CC(=O)c1ccc(NC(=S)NC(=O)CC(C)C)cc1 | -3.47%
COCC(=O)N1CCCC(C(=O)c2ccc(C(F)(F)F)cc2)C1 (stereo not given) | -16.7%
Cc1ccc(S(=O)(=O)NCC2CCC(C(=O)N3CCOCC3)CC2)cc1 (stereo not given) | -4.78%
CCCCCCCCn1c2c(c(=N)c3c1CCC3)CCCC2 | 57.5% (active)
CCOc1ccc(S(=O)(=O)NCCCn2ccnc2)cc1NC(C)=O | -14.2%
O=C1CCCN2N=C(SCC(=O)Nc3ccc(Br)cc3)SC2=N1 | 4.5%
Nc1nc(NCc2ccccc2)n(-c2ccccc2)n1 | -7.72%
Oc1cccc(/C=N/Nc2ccc(Cl)nn2)c1O | 43.7% (active)
CCOc1ccc(Cn2nnc(C(=O)Nc3ccc(OC)cc3OC)c2N)cc1 | 17.7%
CCCC(=O)Nc1ccc(Cl)c(NC(=O)c2ccc(Br)o2)c1 | -14%
COc1cc(C(=O)NCc2cc3cc(Cl)ccc3n2C)cc(OC)c1OC | -5.99%
CCOC(=O)N1CCN(C(=O)C(C)NC(=O)c2ccco2)CC1 (stereo not given) | -2.9%
O=C(Nc1c2c(nn1-c1ccccc1)CS(=O)(=O)C2)C1CCCC1 | 4.15%
O=C(CC1SC(=Nc2ccccc2)N(Cc2ccccn2)C1=O)Nc1cccc(Cl)c1 (stereo not given) | -4.47%
O=[N+]([O-])/C=C/c1ccc2c(ccn2Cc2ccccc2)c1 | 50.9% (active)
CCc1ccc(NC(=O)CN2C(=O)COc3ccc(S(=O)(=O)N4CCCC4)cc32)cc1 | -5.64%
CC1CCN(S(=O)(=O)c2ccc(S(=O)(=O)NCc3ccco3)cc2)CC1 | 19.6% (active)
COc1ccc(C(C(O)C(=O)c2c[nH]c3ccccc23)N2CCN(c3ccccc3)CC2)cc1 (stereo not given) | 25.7% (active)
O=C(CN1CCC(NC(=O)Nc2ccccc2)CC1)Nc1cccc([N+](=O)[O-])c1 | -1.48%
Cc1occc(=O)c1OCc1c(Cl)cccc1Cl | -7.63%

SMILES | inhibition
COc1ccc(N2C(=O)c3ccccc3NC2c2ccc(OC)c(CN3CCOCC3)c2)cc1 (stereo not given) | -11.4%
CCc1ccc(C(=O)OCC(=O)Nc2cccc(S(=O)(=O)NC3=NCCCCC3)c2)cc1 | 11.6%
O=C(Nc1ccc2ccccc2c1)Nc1ccc2snnc2c1 | 31.3% (active)
COc1ccc(-n2c(C)cc(C(=O)COC(=O)c3cc(OC)c(OC)cc3NC(=O)c3cccs3)c2C)cc1 | 27.1% (active)
COc1ccc(/C=C(\C#N)c2c[nH]c3ccccc23)cc1 | 17.2%
COc1ccccc1C(=O)COC(=O)CNS(=O)(=O)c1ccc(NC(C)=O)cc1 | 11.2%
O=C(COC(=O)c1cccs1)Nc1ccccc1Cl | -12.8%
O=[N+]([O-])c1ccc(NC(=S)N2CCN(c3ccccn3)CC2)cc1 | -5.44%
O=C(c1ccccc1)N1CCC(CC2CC(c3ccc(Cl)cc3)=NO2)(C(=O)NCC2CCCCC2)CC1 (stereo not given) | -2.72%
O=C(NCCCNc1ccc([N+](=O)[O-])cc1Cl)c1ccccc1F | 5.46%
O=C(c1ccc(S(=O)(=O)N2CCCC2)cc1)N1CCN(c2ccccc2F)CC1 | -4.62%
CCc1ccccc1NC(=O)c1ccc2snnc2c1 | 4.67%
O=C1CCN(Cc2ccc([N+](=O)[O-])cc2)CCN1[C@H](CO)Cc1ccccc1 | 0.55%
CC1(C)CC(CNCCC(c2ccc(F)cc2)c2ccco2)CCO1 (stereo not given) | 27.9% (active)
CC(C)CC(CCc1ccccc1)OS(N)(=O)=O (stereo not given) | -8.91%
CCC(C(=O)Nc1ccc2c(c1)OCCO2)c1ccccc1 (stereo not given) | -8.4%
O=C(Cc1ccccn1)c1ccc(O)cc1O | 1.18%
O=c1c([N+](=O)[O-])cc(C(F)(F)F)cn1Cc1cccc(Cl)c1 | 1%
Oc1ccccc1CNc1ncc(Br)cc1Br | -17.9%
Cc1ccc(SCc2c(C(=O)N/N=C/c3cccnc3)nnn2-c2nonc2N)cc1 | -12%
Cc1ccc(C(=O)OCC(=O)NCc2ccc3c(c2)OCO3)s1 | -1.76%
NC(=O)C1CCN(C(=O)/C(=C/c2ccco2)NC(=O)c2ccccc2)CC1 | -7.3%
O=C(NCCCN1CCOCC1)c1ccc2c(c1)N(Cc1cccc(F)c1)C(=O)c1ccccc1S2 | 24.4% (active)
CCCC(C)c1nnc(NC(=O)C2CC(=O)N(c3ccc(OCC)cc3)C2)s1 (stereo not given) | 0.56%
COc1ccc(N(CC(=O)NCc2ccc(F)cc2)C(=O)CCC(=O)Nc2nccs2)cc1 | 1.89%
Cc1ccc(CNC(=O)C2CCN(S(=O)(=O)c3ccc4nc5c(c(C(=O)O)c4c3)CC(C)CC5)CC2)cc1 (stereo not given) | 27.2% (active)
CCN(CC)Cc1c(C(=O)OC)nnn1-c1nonc1N | 36.6% (active)

SMILES | inhibition
O=C(Cc1nn[nH]n1)NCCC1=CCCCC1 | -14.2%
CCN1CCN(c2c(Cl)cccc2NC(=O)c2ccc(Br)o2)CC1 | 23.7% (active)
COc1cc(OC)c(-n2c(C)cc(C=O)c2C)cc1Cl | -3.29%
O=C(NCCc1ccccc1)C1CC1 | -22.6%
COC(=O)Cc1ccc(NC(=S)NCc2ccc(Cl)cc2)cc1 | -7.45%
CCN(CC)Cc1c(C(=O)N/N=C/c2cccc(OCc3ccc(F)cc3)c2)nnn1-c1nonc1N | 6.35%
O=C(NCCNc1ccccc1[N+](=O)[O-])c1ccccc1F | 2.99%
COc1cccc(C2CC(c3ccccc3)=NN2S(=O)(=O)c2ccccc2)c1OC (stereo not given) | 19.8% (active)
O=C(/C=C/Sc1ncn[nH]1)c1ccc(Cl)cc1 | 4.91%
COc1ccc2c(CC(=O)N3CCc4cc(OC)c(OC)cc4C3)coc2c1 | 20.9% (active)
COc1cccc(CNC(=O)COc2cc(O)c3c(c2)OC(C)(C)CC3=O)c1 | 1.6%
CCOc1ccc(OCc2ccc(C(=O)Nc3cccc(C)n3)o2)cc1 | -9.15%
CC(C)NC(=S)N1CCN(C(c2ccccc2)c2ccccc2)CC1 | -13.9%
CCCOc1ccccc1C1CC(=O)Nc2cc3c(cc21)OCO3 (stereo not given) | 23.7% (active)
C[C@@H]1C[C@@H]2O[C@H]2/C=C\C=C\C(=O)Cc2c(Cl)c(O)cc(O)c2C(=O)O1 | -17.8%
COc1ccc(Cn2c(C)c(C)c(C#N)c2NC(=O)Nc2ccc(F)cc2)cc1 | -4.33%
CSc1nc2ccc(S(=O)(=O)N3CCc4ccccc43)cc2s1 | -0.77%
Cc1ccc(CN2CCN(Cc3cn(C)nc3-c3ccccc3)CC2CCO)o1 (stereo not given) | -17.8%
O=C(OCC1O[C@@H](OC(=O)c2cc(O)c(O)c(O)c2)[C@@H](OC(=O)c2cc(O)c(O)c(O)c2)[C@@H](OC(=O)c2cc(O)c(O)c(O)c2)[C@@H]1OC(=O)c1cc(O)c(O)c(O)c1)c1cc(O)c(O)c(O)c1 (stereo not given in full) | -5.26%
O=C(Nc1ccccc1F)c1ccc2c(c1)OCO2 | 30.2% (active)
CS(=O)(=O)Nc1cccc(C2=NN(C(=O)c3cccc(F)c3)C(c3cccs3)C2)c1 (stereo not given) | 19.9%
COc1cccc(C(C(=O)NC2CCCC2)N(C(=O)c2ccco2)c2cccc(C(C)=O)c2)c1OC (stereo not given) | 2.78%
COc1ccccc1C(=O)N1C(CC(=O)Nc2ccccc2C)C(=O)NC2CCCCC21 (stereo not given) | -5.63%
COc1cccc(/C=C2/SC(=S)N(CC(=O)NC3C=CS(=O)(=O)C3)C2=O)c1 (stereo not given) | -2.21%
CC1CCCN(CCCNC(=O)CN2C(=O)COc3ccc(S(=O)(=O)N4CCOCC4)cc32)C1 (stereo not given) | -10.9%
CC(C)OC(=O)CN1C(=O)C(=O)c2ccccc21 | -2.31%
Cc1cc(C)c(C(=O)CSc2nc(C)cc(=O)[nH]2)c(C)c1 | 5.17%

SMILES | inhibition
S=C(NCCc1ccccc1)Nc1ccccc1 | 21.5% (active)
CCCc1ccc(OCC(O)CN2CCN(C(=O)OCC)CC2)cc1 (stereo not given) | -0.9%
Cc1cc(C)cc(NC(=O)C2CCCN(S(=O)(=O)c3ccc4[nH]c(=O)ccc4c3)C2)c1 (stereo not given) | -6.12%
CC(=O)N1CCN(c2ccccc2NC(=S)NC(=O)c2cc3ccccc3o2)CC1 | -12.1%
CC(Cc1cccs1)N(Cc1ccc(Cl)cc1)C(=O)c1ccncc1 (stereo not given) | 14.5%
CCC1CCCCN1C(=S)Nc1ccc(S(=O)(=O)Nc2ncccn2)cc1 (stereo not given) | -0.2%
COc1ccccc1N(CC(=O)N/N=C(\C)c1ccccc1O)S(=O)(=O)c1ccc(C)cc1 | -9.35%
O=C(Nc1ccccc1Cl)Nn1cnnc1 | -16.3%
Brc1c(CSc2nncc3ccccc23)nc2ccccn12 | -2.42%
O=C1CN(C(=O)c2ccccc2F)C(c2ccc(F)cc2)c2cc(F)ccc2N1 (stereo not given) | -1.3%
O=C(CC1C(=O)NCCN1CC(c1ccccc1)c1ccccc1)NCC1CCOCC1 (stereo not given) | -12.4%
COc1ccc(C2C=C(c3ccc(Br)cc3)Nc3nc(NS(C)(=O)=O)nn32)cc1 (stereo not given) | 15%
Cc1ccccc1N1CC(C(=O)Nc2ccc3c(c2)OCO3)CC1=O (stereo not given) | -9.07%
O=C(NCCS(=O)(=O)c1ccc(Br)cc1)c1ccccc1Cl | 1.64%
COCCCNC(=S)N1CCN(c2nc(-c3cccc(OC)c3)cs2)CC1 | 42.1% (active)
Cc1ccc(CN2CCNC(=O)C2CC(=O)NCc2csc(C(C)C)n2)cc1 (stereo not given) | 7.42%
CCN(CC)c1ccc(C2C3CCCCC3(O)CCN2CC(=O)Nc2ccccc2)cc1 (stereo not given) | 0.06%
CC(=O)Nc1ccc(S(=O)(=O)NCC2CCC(C(=O)NCCc3ccccc3)CC2)cc1 (stereo not given) | -13.4%
CC(C(=O)N1CCN(c2ccccc2F)CC1)c1ccc([N+](=O)[O-])cc1 (stereo not given) | 35.6% (active)
CN(C(=O)CCN1C(=O)/C(=C/c2ccccc2F)SC1=S)C1CCS(=O)(=O)C1 (stereo not given) | -4.44%
COCCn1cnc2c1c(=O)n(CC(=O)NN)c(=O)n2Cc1ccccc1 | -7.23%
COc1cc2ccccc2cc1C(=O)Nc1ccc(NC(=O)c2cccs2)cc1 | -3.15%
O=C(COC(=O)c1ccc(F)cc1)Nc1nc2ccc([N+](=O)[O-])cc2s1 | -8.84%
COc1cccc(CNCCc2c[nH]c3ccccc23)c1OCc1ccccc1F | 39.6% (active)
